Experimental findings from PubChem BioAssay (NCI) are described below.

Molecules are shown by their SMILES. The panel holds about 83,000 compounds, 20% with a hit somewhere; the sample as a whole holds those more often.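 A percent growth of 40 corresponds to 60% growth inhibition; 0 means no net growth; -100 means all cells died. Active threshold: below 10.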 Values without a mark were called inactive. The source made the active and inactive calls.

Test systems include T-47D breast; BT-549 breast; MDA-MB-435 melanoma; SW-620 colon; MCF7 breast; HCT-116 colon; HCC-2998 colon; KM12 colon.
Holding throughout (assay): NCI-60 one-dose screen, 48 h (100 = growth as untreated, 0 = no growth, -100 = all killed)
Settings in all cases: 10 µM

Consider `Cc1cc(C)c2c(Nc3ncnc4c3sc3nc(C)cc(C)c34)n[nH]c2n1`, for which the growth in the experiment with T-47D breast was 89.8%; in the experiment on BT-549 breast, 101%; with MDA-MB-435 melanoma, 98.7%; in the experiment with SW-620 colon it was 101%; in the experiment on MCF7 breast, 103%; with HCT-116 colon, 103%. Also, the values for the growth with HCC-2998 colon and with KM12 colon were 113% and 111%, respectively.
On to `CC(CNC(Cc1ccccc1)c1ccccc1)NC(Cc1ccccc1)c1ccccc1` (centres undefined), for which the growth with T-47D breast is 14.6%; in the experiment with BT-549 breast, 60.9%; with MDA-MB-435 melanoma, 63.4%; in the experiment with SW-620 colon, 26.4%; in the experiment on MCF7 breast it was 8.12% (active); in the experiment on HCT-116 colon, 13.2%. Moreover, the growth in the experiment on HCC-2998 colon was 20.1%; in the experiment on KM12 colon, 22.2%.
In the case of `CCc1c(C(=O)NCc2c(O)ccc3cccc(O)c23)[nH]c(C)c1C(C)=O`, the growth in the experiment with T-47D breast was 9.15% (active); with BT-549 breast it was 34.5%; in the experiment on MDA-MB-435 melanoma, 35.1%; with SW-620 colon, 68.7%; with MCF7 breast it was 11.6%; in the experiment on HCT-116 colon, 42.3%. In addition, the figures for the growth in the experiment with HCC-2998 colon and with KM12 colon were 47.9% and 31.2%, respectively.
For `NC(=O)c1ccc(Br)o1`, the growth in the experiment on T-47D breast is 92.9%; in the experiment with BT-549 breast, 103%; in the experiment on MDA-MB-435 melanoma, 112%; with SW-620 colon, 113%; in the experiment with MCF7 breast it was 95.5%; in the experiment on HCT-116 colon it was 108%. For the same compound, the growth in the experiment on HCC-2998 colon was 91.1%; in the experiment with KM12 colon, 102%.
As to `COc1ccc(-c2nnc(N3CCN(C(=O)CN4CCN(c5ccc(Cl)cc5)CC4)CC3)nc2-c2ccc(OC)cc2)cc1`, the growth in the experiment with T-47D breast was 38.2%; with BT-549 breast, 59%; in the experiment with MDA-MB-435 melanoma, 68%; in the experiment on SW-620 colon, 69.3%; in the experiment on MCF7 breast it was 37.1%; in the experiment on HCT-116 colon, 34.1%. Further, the growth in the experiment on HCC-2998 colon was 75.2%.
As for `COc1ccc(-c2cc(/C=C/C(=O)c3ccc(N)cc3)[nH]n2)cc1OC`, the growth is 50.3% with T-47D breast; 55.4% with BT-549 breast; 46.8% with MDA-MB-435 melanoma; 10.2% with SW-620 colon; 14.9% in the experiment with MCF7 breast; 17.4% in the experiment with HCT-116 colon. Also, the growth in the experiment with HCC-2998 colon was 38.8%; with KM12 colon, 5.98% (active).
On to `S=c1c2ncccc2c(-c2ccccn2)nn1Cc1ccccn1`, for which the growth in the experiment with T-47D breast is 75.5%; with BT-549 breast, 79.7%; with MDA-MB-435 melanoma it was 100%; in the experiment on SW-620 colon, 109%; with MCF7 breast, 90.7%; in the experiment with HCT-116 colon it was 62%. Further, the growth was 91.9% in the experiment on HCC-2998 colon and 103% in the experiment with KM12 colon.
Take `COc1cc(Cl)cc(-c2nn(-c3cccc(NC(=O)Nc4cccc(C(F)(F)F)c4)c3)cc2-c2ccncc2)c1`: the growth in the experiment with T-47D breast was -0.45% (active); in the experiment with BT-549 breast it was 12.9%; with MDA-MB-435 melanoma, -20.9% (active); with SW-620 colon, 11.2%; in the experiment on MCF7 breast, 0.3% (active); in the experiment with HCT-116 colon, 5.07% (active). Besides, the growth was 19% in the experiment on HCC-2998 colon and 9.81% (active) with KM12 colon.
As to `Cc1nc2scc(-c3ccc(Cl)cc3)n2c(=O)c1CCN1CCOCC1`, the growth is 76.6% in the experiment with T-47D breast; 103% with BT-549 breast; 95.8% with MDA-MB-435 melanoma; 105% in the experiment with SW-620 colon; 90.2% in the experiment with MCF7 breast; 105% in the experiment on HCT-116 colon. The growth is 106% in the experiment with HCC-2998 colon and 107% in the experiment on KM12 colon.
Regarding `O=C(O)c1ccc(CNc2ccc(C(=O)CCl)cc2)cc1`, the growth in the experiment on T-47D breast is 58.1%; in the experiment on BT-549 breast, 96.4%; in the experiment on MDA-MB-435 melanoma, 87.7%; with SW-620 colon it was 93.4%; in the experiment on MCF7 breast, 32.4%; in the experiment with HCT-116 colon, 80.8%. The growth is 127% with HCC-2998 colon and 101% in the experiment on KM12 colon.
As to `N#Cc1ccc(-n2cnc(NC(=O)[C@H]3CCN(C#N)C3)c2)cc1`, the growth was -9.28% (active) with T-47D breast; 18.5% in the experiment on BT-549 breast; 16.2% in the experiment with MDA-MB-435 melanoma; 16.6% in the experiment with SW-620 colon; 4.82% (active) in the experiment on MCF7 breast; 5.34% (active) with HCT-116 colon. Also, the figures for the growth in the experiment with HCC-2998 colon and in the experiment on KM12 colon were 38.5% and 8.31% (active), respectively.
`Cc1ccc([P+](Cc2ccccc2)(c2ccccc2)c2ccccc2)cc1`: the growth with T-47D breast was -3.45% (active); in the experiment on BT-549 breast it was -4.96% (active); in the experiment with MDA-MB-435 melanoma it was 2.32% (active); in the experiment on SW-620 colon, 24.4%; in the experiment with MCF7 breast it was 9.62% (active); with HCT-116 colon, 4.1% (active). The results for the growth in the experiment with HCC-2998 colon and in the experiment on KM12 colon were 21.6% and 8.34% (active), respectively.
As to `COc1c(-c2c3sc(=O)[nH]c3nc3c2c(=O)[nH]n3C(C)C)cc2c(c1OC)OCO2`, the growth with T-47D breast was 98.6%; in the experiment on BT-549 breast it was 84.6%; in the experiment on MDA-MB-435 melanoma it was 90.9%; with SW-620 colon, 108%; in the experiment on MCF7 breast it was 106%; in the experiment on HCT-116 colon, 101%. Further, the growth is 107% in the experiment on HCC-2998 colon and 101% in the experiment with KM12 colon.
As for `Cc1cc(C)c2nc(C)c(C)[n+]([O-])c2c1`, the growth in the experiment with T-47D breast was 94.9%; in the experiment with BT-549 breast it was 106%; in the experiment on MDA-MB-435 melanoma it was 111%; with SW-620 colon, 114%; in the experiment on MCF7 breast it was 95.6%; in the experiment on HCT-116 colon it was 97.3%. Also, the growth is 97.9% in the experiment on HCC-2998 colon and 106% with KM12 colon.
Take `CC(C)c1ncc(CO)n1Cc1c(Cl)cccc1Cl`: the growth is 73.8% in the experiment on T-47D breast; 104% in the experiment on BT-549 breast; 102% with MDA-MB-435 melanoma; 100% in the experiment with SW-620 colon; 99.5% with MCF7 breast; 102% in the experiment with HCT-116 colon. Also, the growth is 109% in the experiment on HCC-2998 colon and 101% in the experiment with KM12 colon.
As to `CCOC(=O)/C(C#N)=C(/C)C1CC1`, the growth in the experiment on T-47D breast is 103%; in the experiment on BT-549 breast, 107%; in the experiment on MDA-MB-435 melanoma, 106%; in the experiment on SW-620 colon, 108%; in the experiment with MCF7 breast, 101%; in the experiment on HCT-116 colon it was 110%. Besides, the values for the growth with HCC-2998 colon and in the experiment with KM12 colon were 112% and 106%, respectively.
Regarding `Cc1ccc(/C=C2\CN(Cc3cn(CCNc4ccnc5cc(Cl)ccc45)nn3)C/C(=C\c3ccc(C)cc3)C2=O)cc1`, the growth with T-47D breast was -12.3% (active); in the experiment on BT-549 breast, -71% (active); with MDA-MB-435 melanoma, -67.3% (active); with SW-620 colon, -63.6% (active); in the experiment on MCF7 breast it was -38.3% (active); in the experiment on HCT-116 colon it was -53.5% (active). Moreover, the growth in the experiment with HCC-2998 colon is -91% (active); in the experiment with KM12 colon it was -93.8% (active).
On to `O=c1[nH]c(=O)n(C2C[C@@H](O)[C@@H](CO)O2)cc1F` (some centres undefined), for which the growth with T-47D breast was 54.3%; in the experiment on BT-549 breast, 1.4% (active); in the experiment on MDA-MB-435 melanoma it was 37.1%; in the experiment on SW-620 colon it was 55.9%; with MCF7 breast, 20.7%; in the experiment on HCT-116 colon, 16.8%. Moreover, the growth was -6.77% (active) in the experiment with HCC-2998 colon and 33.4% with KM12 colon.
`O=c1oc2cc(OS(=O)(=O)C3CC3)ccc2c2c1CCCCCC2`: the growth was 57.6% in the experiment with T-47D breast; 80.1% with BT-549 breast; 94.8% with MDA-MB-435 melanoma; 96.5% in the experiment with SW-620 colon; 81.6% with MCF7 breast; 82.5% with HCT-116 colon. For the same compound, the growth with HCC-2998 colon was 90.8%; in the experiment on KM12 colon, 77.8%.
Regarding `Cc1c(C(=O)N[C@H](CO)Cc2ccccc2)[nH]c2ccc(Cl)cc2c1=O`, the growth with T-47D breast was 89.9%; with BT-549 breast, 107%; in the experiment on MDA-MB-435 melanoma it was 89.3%; in the experiment with SW-620 colon it was 101%; with MCF7 breast it was 92.7%; in the experiment with HCT-116 colon it was 97.4%. Moreover, the growth in the experiment on HCC-2998 colon was 94.4%; with KM12 colon, 106%.
On to `O=C(O)CCCCSCCCCC(=O)O`, for which the growth is 86.7% with T-47D breast; 110% in the experiment with BT-549 breast; 107% in the experiment on MDA-MB-435 melanoma; 111% in the experiment on SW-620 colon; 97.5% with MCF7 breast; 108% with HCT-116 colon. For the same compound, the growth in the experiment with HCC-2998 colon is 106%; in the experiment with KM12 colon it was 110%.
In the case of `CN(C1c2ccccc2Oc2ccccc21)S(=O)(=O)c1cc(Cl)ccc1Cl`, the growth with T-47D breast was 39.3%; with BT-549 breast, 71.9%; in the experiment with MDA-MB-435 melanoma, 4.17% (active); in the experiment on SW-620 colon, 30.3%; with MCF7 breast it was 21.4%; in the experiment on HCT-116 colon it was 31.3%. Besides, the growth in the experiment with HCC-2998 colon was 84.3%; in the experiment on KM12 colon, 42.8%.
As for `COC(=O)c1cnc2c(c1)Oc1ccccc1-c1ccnn1-2`, the growth was 84.4% with T-47D breast; 102% in the experiment on BT-549 breast; 99.5% with MDA-MB-435 melanoma; 99.4% in the experiment with SW-620 colon; 96.3% with MCF7 breast; 92.1% in the experiment on HCT-116 colon. The values for the growth in the experiment on HCC-2998 colon and with KM12 colon were 99.7% and 109%, respectively.
As for `COC(=O)[C@]12CC[C@@H](C)[C@H](C)[C@@H]1C1=CC[C@@H]3[C@@]4(C)CC(=O)[C@H](O)[C@@]5(C)COC(=C45)C[C@@]3(C)[C@]1(C)CC2`, the growth was -37.3% (active) in the experiment on T-47D breast; -61.7% (active) with BT-549 breast; -27.6% (active) in the experiment on MDA-MB-435 melanoma; -60% (active) in the experiment on SW-620 colon; -45.8% (active) with MCF7 breast; -76.2% (active) in the experiment on HCT-116 colon. Also, the values for the growth in the experiment with HCC-2998 colon and with KM12 colon were -88.1% (active) and -64.1% (active), respectively.
Regarding `CCCOCC(O)CNCCN` (centres undefined), the growth was 103% in the experiment on T-47D breast; 110% in the experiment on BT-549 breast; 98.5% in the experiment with MDA-MB-435 melanoma; 98.9% in the experiment on SW-620 colon; 97.4% in the experiment with MCF7 breast; 104% in the experiment on HCT-116 colon. For the same compound, the growth is 131% in the experiment with HCC-2998 colon and 122% in the experiment on KM12 colon.
